Screening data from PubChem.
USP30 inh: inhibitors of human USP30 deubiquitinase; AID 1645860; hit rate 5.3% among 47,000; Q70CQ3; inhibition, % at 25 µM; purified USP30, Ub-rhodamine cleavage fluorescence
USP17 inh: blocks human USP17 ubiquitin-rhodamine cleavage; purified USP17, Ub-rhodamine cleavage fluorescence, 3 h; hit rate 6.5% among 47,000; A8MUK1; inhibition, % at 50 µM
USP28 inh: human USP28 deubiquitinase inhibition. Q96RU2. purified USP28, Ub-rhodamine cleavage fluorescence, 30 min. inhibition, % at 25 µM. hit rate 3% among 47,000. AID 1645857
Target sequence (Q96RU2 whole entry, looked up): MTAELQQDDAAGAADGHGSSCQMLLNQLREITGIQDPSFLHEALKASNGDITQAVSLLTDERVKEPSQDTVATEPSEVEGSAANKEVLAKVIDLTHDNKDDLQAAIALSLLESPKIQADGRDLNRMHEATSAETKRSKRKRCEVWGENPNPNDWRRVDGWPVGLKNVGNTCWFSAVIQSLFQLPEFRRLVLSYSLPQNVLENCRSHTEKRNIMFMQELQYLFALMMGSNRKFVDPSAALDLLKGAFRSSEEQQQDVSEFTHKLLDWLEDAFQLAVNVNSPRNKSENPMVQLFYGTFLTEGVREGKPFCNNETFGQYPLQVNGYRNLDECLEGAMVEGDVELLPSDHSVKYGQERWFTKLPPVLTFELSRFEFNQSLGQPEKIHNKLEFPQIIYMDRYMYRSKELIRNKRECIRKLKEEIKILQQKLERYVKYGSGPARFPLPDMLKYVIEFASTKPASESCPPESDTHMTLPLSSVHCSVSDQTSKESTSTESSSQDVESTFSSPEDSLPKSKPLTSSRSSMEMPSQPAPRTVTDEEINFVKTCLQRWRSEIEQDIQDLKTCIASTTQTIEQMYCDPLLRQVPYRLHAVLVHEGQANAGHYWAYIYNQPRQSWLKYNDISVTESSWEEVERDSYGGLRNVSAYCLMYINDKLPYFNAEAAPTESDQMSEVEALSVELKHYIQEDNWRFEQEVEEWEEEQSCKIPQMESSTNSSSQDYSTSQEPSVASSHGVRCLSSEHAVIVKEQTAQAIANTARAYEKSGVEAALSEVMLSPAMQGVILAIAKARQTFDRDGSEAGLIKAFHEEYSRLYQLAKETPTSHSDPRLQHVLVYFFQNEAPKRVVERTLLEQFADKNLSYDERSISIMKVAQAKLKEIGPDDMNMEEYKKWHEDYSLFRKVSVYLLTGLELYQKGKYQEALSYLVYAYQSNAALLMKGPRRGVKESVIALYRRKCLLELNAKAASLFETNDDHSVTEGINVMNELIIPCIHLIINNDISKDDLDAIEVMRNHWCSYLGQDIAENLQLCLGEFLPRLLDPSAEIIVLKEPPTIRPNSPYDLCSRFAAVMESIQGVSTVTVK
OTUD3 block: blocks human OTUD3 ubiquitin-rhodamine cleavage | AID 1645858 | purified OTUD3, Ub-rhodamine fluorescence, 2 h | hit rate 0.7% among 47,000 | inhibition, % at 25 µM
Numbers without * were called inactive. Sampled rows, rich in hits. Any-hit rate of the full collection: about 11%. Rule as the data show it: active = inhibition above about 30%; inactive = the rest.

`O=C(CCSc1ccccc1)N1CCN(C(=O)c2cnn3ccccc23)CC1` gave USP30 inh 11, USP17 inh 1, USP28 inh 10 and OTUD3 block 6.
Screening Cc1nc(-c2ccc(S(=O)(=O)Nc3cccc(F)c3)cc2)co1 returned USP30 inh -13, USP17 inh -12, USP28 inh -5 and OTUD3 block -9.
For O=C(CN1C(=O)CSc2cccn2-c2ccccc21)NCc1ccc(Cl)cc1 the results were USP30 inh 10, USP17 inh 40*, USP28 inh 21 and OTUD3 block 24.
Screening CCOc1cc(-c2noc(-c3ccccc3)n2)ccc1OCC(=O)Nc1ncccc1C returned USP30 inh 32*, USP17 inh 38*, USP28 inh 7 and OTUD3 block 12.
Fc1cccc(-n2cc(-c3noc(-c4ccc[nH]4)n3)nn2)c1 was read as USP30 inh 77*, USP17 inh 43*, USP28 inh 46* and OTUD3 block 21.
`O=c1cc(CNc2ccc(Br)cc2)nc2nc(-c3ccccc3)[nH]n12` gave USP30 inh 32*, USP17 inh 82*, USP28 inh 42* and OTUD3 block 36*.
Screening O=C(Cn1ncc2ccccc21)Nc1ccc(Br)cn1 returned USP30 inh -21, USP17 inh 5, USP28 inh 39* and OTUD3 block 14.
Screening Clc1ccc(Cn2c(NCc3ccccc3Cl)nc3ccccc32)cc1 returned USP30 inh 34*, USP17 inh 6, USP28 inh 15 and OTUD3 block 9.
`Cc1ccnc(Nc2ccc(N3CCN(C(=O)c4cccs4)CC3)nn2)c1` gave USP30 inh -13, USP17 inh -15, USP28 inh -14 and OTUD3 block 1.
Screening CCC(=O)c1cn(CC(=O)Nc2cccc(C)c2)c2ccccc12 returned USP30 inh 1, USP17 inh 7, USP28 inh 7 and OTUD3 block -1.
Screening COc1ccccc1-c1nnc2sc(COc3cccc(C)c3)nn12 returned USP30 inh 42*, USP17 inh 17, USP28 inh 25 and OTUD3 block 18.
`O=C(COC(=O)c1ccc(F)cc1)Nc1ccc2[nH]c(=O)[nH]c2c1` gave USP30 inh 14, USP17 inh 29, USP28 inh 23 and OTUD3 block 10.
For Cn1ccnc1CN1C(=O)CO[C@H]2CN(C(=O)CC(C)(C)C)C[C@H]21 the results were USP30 inh 0, USP17 inh -8, USP28 inh 0 and OTUD3 block -10.
CCOC(=O)N1CCN(C(=O)c2ccc(CS(=O)c3ccccc3Cl)o2)CC1 (centres undefined) was read as USP30 inh -5, USP17 inh -9, USP28 inh -9 and OTUD3 block -4.
CCOC(=O)N1CCN(S(=O)(=O)c2ccc(F)c(C(=O)Nc3ccccc3Cl)c2)CC1 was read as USP30 inh 36*, USP17 inh 2, USP28 inh 5 and OTUD3 block 6.
Cc1ccc(OCC(=O)N2CCC(c3nc4ccccc4o3)CC2)cc1 was read as USP30 inh -15, USP17 inh -21, USP28 inh -19 and OTUD3 block -5.
COc1cc(O)c2c(c1)COC(=O)c1c(O)cc(C)cc1O2 was read as USP30 inh 9, USP17 inh 5, USP28 inh 13 and OTUD3 block 17.
For COc1ccc(-c2cc(C(F)F)n3ncc(C(=O)NCC4CCCO4)c3n2)cc1 (centres undefined) the results were USP17 inh 33* and OTUD3 block 2.
Screening CCOc1nccnc1N1CCC(NS(=O)(=O)C2CC2)C1 (centres undefined) returned USP30 inh 15, USP17 inh 6, USP28 inh -9 and OTUD3 block 13.
`COc1ccc(Cn2nnc(-c3ccc(C(C)C)cc3)n2)cc1` gave USP17 inh 5 and OTUD3 block -6.
Screening Cc1cc(N2CCCC2)n2nc(CN3CCN(C)CC3)nc2n1 returned USP30 inh -4, USP17 inh -4, USP28 inh -7 and OTUD3 block -4.
Screening O=c1c2ccccc2n(Cc2ccccc2)c(=O)n1Cc1nc(-c2ccccc2)no1 returned USP30 inh 30*, USP17 inh 11, USP28 inh 15 and OTUD3 block 20.
For CC(=O)Nc1ccc(NC(=O)c2sc3nc(-c4cccc([N+](=O)[O-])c4)cn3c2C)cc1 the results were USP30 inh -1, USP17 inh 20, USP28 inh 0 and OTUD3 block 8.
For CC(NC(=O)CNC(=O)c1ccc2c(c1)OCO2)c1cc2ccccc2o1 (centres undefined) the results were USP30 inh 3, USP17 inh 42*, USP28 inh 14 and OTUD3 block -3.
Screening COc1cc(NC(=O)c2cc(-c3ccncc3)n(-c3ccc(F)cc3)n2)cc(OC)c1 returned USP30 inh 14, USP17 inh 10, USP28 inh 71* and OTUD3 block -4.
Screening C[C@@H]1Cc2cc(O)cc(O)c2C(=O)O[C@H](C)CC(=O)OC[C@@H](O)CC(=O)O[C@H](C)Cc2cc(O)cc(O)c2C(=O)O[C@H](C)CC(=O)O1 returned USP30 inh -14, USP17 inh -10, USP28 inh -4 and OTUD3 block 0.
O=C(Nc1ccc2c(c1)OCCO2)C1CCN(C(=O)c2cc(-c3cccnc3)n[nH]2)CC1 was read as USP30 inh 6, USP17 inh -3, USP28 inh 53* and OTUD3 block -4.
Screening O=C(Nc1ccccc1Sc1ncc(-c2ccc(Cl)cc2)cn1)c1ccco1 returned USP30 inh 24, USP17 inh 52*, USP28 inh 14 and OTUD3 block 7.
For COc1ccc(-c2ncc3c(=O)n(Cc4cccnc4)c(=O)n(C)c3n2)cc1 the results were USP30 inh 36*, USP17 inh 0, USP28 inh 18 and OTUD3 block 22.
For CCOc1ccc([C@@H]2c3c(C)nn(-c4ccccc4)c3NC(=O)[C@H]2NC(=O)c2cccc(C)c2)cc1 the results were USP30 inh 3, USP17 inh 8, USP28 inh 15 and OTUD3 block 5.
`Cc1ccccc1NC(=O)Cn1c(N2CCOCC2)nc2cc(C)n(C)c2c1=O` gave USP30 inh 62*, USP17 inh 36*, USP28 inh 10 and OTUD3 block 15.
For Cc1nccc(N2CCCC(C)(c3[nH]ncc3C(=O)N(C)C)C2)n1 (centres undefined) the results were USP30 inh -7, USP17 inh 1, USP28 inh -10 and OTUD3 block -2.
`COc1cccc(C(=O)Oc2ccc3c(=O)c(-c4ccc(OC)c(OC)c4)coc3c2)c1` gave USP30 inh 12, USP17 inh 79*, USP28 inh -4 and OTUD3 block -6.
Cc1cccc(C)c1NC(=O)c1cccc(COc2ccc3c(c2)CCC3)c1 was read as USP30 inh 6, USP17 inh -2, USP28 inh 31* and OTUD3 block 10.
For Cc1c(C(=O)COc2nc(-c3cccs3)cc(C(F)(F)F)c2C#N)sc2ccc(Cl)cc12 the results were USP30 inh -42, USP17 inh 4, USP28 inh -7 and OTUD3 block 1.
CN1CCCC(OC(=O)c2cccc(Cl)c2)C1 (centres undefined) was read as USP30 inh 24, USP17 inh 15, USP28 inh 5 and OTUD3 block 10.
CCOc1ccc(NC(=O)Cn2c(=O)n(CCC(=O)NCc3ccccc3OC)c(=O)c3ccccc32)cc1 was read as USP30 inh 50*, USP17 inh 52*, USP28 inh 6 and OTUD3 block 19.
